The list is not random: actives were taken first. Their share in the collection is about 4.1%.
ssDAF-12 act: S. stercoralis DAF-12 activation, primary screen | 370,000 tested, 1% active | activation, % at 6.8 µM | HEK293 ssDAF-12/GRIP1 lit1-tk-luc reporter, luminescence; % of 3 µM dafachronic acid response;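 active = activation above the mean over all tested compounds plus 3 SD, cut at about 0.9% in these data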;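 note: 0% = DMSO-only wells and 100% = 3 µM delta7-dafachronic acid wells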
hcDAF-12 act: activators of H. contortus DAF-12 nuclear receptor; AID 652067; 370,000 tested, 1.4% active; HEK293 hcDAF-12 lit1-tk-luc reporter, luminescence; 0% DMSO, 100% Δ7-dafachronic acid; activation, % at 6.8 µM;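 active = activation above the mean of all tested compounds plus 3 SD, cut at about 5.5% in these data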;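 note: 100% = response to 3 µM Δ7-dafachronic acid high control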
DAX1 inh-1: blocks DAX1 repression of SF-1 activated StAR promoter | HEK293T StAR-luciferase reporter, SF-1/DAX-1 repression relief | inhibition, % at 6.8 µM | 370,000 tested, 1.1% active | AID 652010;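 active = inhibition above the mean over all tested compounds plus 3 SD, cut at about 3.6% in these data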;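 note: 0% = DAX-1 cells with DMSO and 100% = cells lacking DAX-1 with DMSO; higher inhibition means more luminescence from relief of DAX-1 repression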
hgDAF-12 ag: hgDAF-12 agonism, primary luciferase screen; HEK293 GAL4-hgDAF12 UAS-luciferase reporter, agonist luminescence; normalized to butyrate control; activation, % at 6.8 µM; 370,000 tested, 1.8% active; AID 687014;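 active = activation above a cutoff set at the mean of all screened compounds plus 3 SD, cut at about 10% in these data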;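 note: 0% = DMSO wells and 100% = sodium butyrate wells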
DAX1 inh-2: inhibits human nuclear receptor DAX1 | AID 504766 | inhibition, % at 6.75 µM | P51843 | 340,000 tested, 0.99% active | HEK293 Gal4-DAX1 luciferase reporter, luminescence;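 active = inhibition above the mean over all tested compounds plus 3 SD, cut at about 4.2% in these data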;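 note: 0% = DAX1-transfected cells with DMSO and 100% = empty-vector control cells with DMSO; inhibition shows as a rise in luminescence from relieved DAX1 repression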
Target sequence (P51843 207-470 limits assumed): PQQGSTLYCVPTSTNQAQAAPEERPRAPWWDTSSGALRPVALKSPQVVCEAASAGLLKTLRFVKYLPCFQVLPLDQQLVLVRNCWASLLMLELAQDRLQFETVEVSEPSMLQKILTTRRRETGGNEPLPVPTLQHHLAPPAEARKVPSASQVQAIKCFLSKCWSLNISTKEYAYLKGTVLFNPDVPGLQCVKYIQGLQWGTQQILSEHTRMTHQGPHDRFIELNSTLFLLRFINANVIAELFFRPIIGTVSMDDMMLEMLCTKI
Starred values were filed as active, the others as inactive; · = no result shown.

SMILES	ssDAF-12 act	hcDAF-12 act	DAX1 inh-1	hgDAF-12 ag	DAX1 inh-2
Cn1cc(/C=C2\SC(=S)N(NC(=O)c3cccc(Cl)c3)C2=O)c2ccccc21	-1	-1	0	3	0
O=[N+]([O-])c1ccccc1N/N=C\c1ccccc1Cl	-1	0	1	2	2
COc1ccc(NC(=S)NC(=O)c2ccc(Br)o2)cc1	0	1	1	11*	1
COc1ccc(S[C@]2(C(=O)N(C)C)CC(=O)N(c3ccc(Cl)cc3)[C@@H]2c2ccc(OC)cc2)cc1	-1	-2	-2	0	·
CCOC(=O)NNc1nncc2ccccc12	-1	0	3	-1	0
CN(C)c1ccc(NC(=O)c2ccc([N+](=O)[O-])cc2Cl)cc1	1	1	1	12*	-1
CC1CCN(C(=O)COC(=O)c2ccc3c(c2)OCO3)CC1	-1	2	1	12*	1
Cc1c[nH]c2cccc(-c3ccccc3)c12	-1	0	0	1	·
COc1cc2c3c(cccc3c1)C(=O)N(CCN1CCCC1)C2=O	-1	5	-2	-1	8.7*
Oc1ccccc1-c1n[nH]c(=S)n1Cc1ccccc1	1.5*	5	0	-1	1
O=C(CN1CCN(c2ccc([N+](=O)[O-])cc2)CC1)Nc1nccs1	-2	-2	-1	-5	1
CC(C)c1ccc(NC(=O)C2=NNC(=O)CC2)cc1	-1	3	2	7	5.3*
COC(=O)C1CN(CCO)CCS(=O)(=O)N1Cc1cn(Cc2ccccc2Br)nn1 (centres undefined)	-1	0	0	5	·
COc1ccc(CC(=O)Nc2ccc(-c3ccc4nnc(C)n4n3)cc2)cc1OC	0	-1	1	-5	5.7*
Cc1ccc(Cn2cc(COC(=O)NCC(C)C)nn2)cc1	-1	-2	0	-2	·
O=C(C[C@H]1C[C@H](C(=O)N2CCOCC2)[C@@]2(CCC3CCCC3)c3[nH]c4cc(-c5ccco5)ccc4c3CCN2C1=O)NCCN1CCOCC1	-1	-2	3.7*	-6	0
Cc1cc(N2CCN(C(=O)OC(C)(C)C)C[C@@H]2C)ccc1N1CCS(=O)(=O)CC1	0	0	1	-2	·
CCOC(=O)c1cnn2c(C)cc(-c3ccccc3)nc12	0	4	2	7	4.3*
O=C(Nc1ccccc1Cl)C1CC(=O)N(c2ccccc2)C1 (centres undefined)	1.3*	-1	0	3	·
COCCN1C(=O)C2=C(C1=O)C1N(C)c3ccccc3[C@@]13C[C@@H](CO)N(C(C)=O)C3=N2 (some centres undefined)	-1	2	0	-3	·
COCCNc1nc2cc(-c3ccc(F)cc3)sc2c(=O)n1C	-1	-1	-1	12*	·
CCn1c(=O)cc(OCC(=O)NCCC(C)C)c2ccccc21	0.9*	0	0	-2	1
Cc1nc2c(OCc3ccc(Cl)cc3)cccn2c1N(C)C(=O)CCC1CCCC1	-1	-1	-1	10*	·
Cc1ccccc1CSCCNC(=O)COc1ccc(Cl)cc1	-1	-1	-1	2	6.6*
COc1ccc(NC(C)=O)c(C)c1	-2	-2	0	0	2
SMILES	ssDAF-12 act	hcDAF-12 act	DAX1 inh-1	hgDAF-12 ag	DAX1 inh-2
COc1ccc(C(=O)Nc2nc3ccccc3[nH]2)cc1	-1	0	0	-6	-4
CN1Cc2nnn(Cc3ccccc3)c2-c2cc(N3CCCCC3)ccc2S1(=O)=O	-2	-2	1	-2	·
O=C(NC1CCCCCCC1)c1ccc2c(c1)OCO2	1.1*	5	3	10	1
O=c1c(-c2ccc(Cl)cc2)c[nH]n1-c1ccccc1	-1	1	0	3	1
Cc1cc(NC(=O)CSc2nnc(-c3ccc4c(c3)OCCO4)o2)no1	0	4	3.9*	10	-1
CCC(=O)N[C@@H]1C[C@@H]2O[C@@H](CO)CC[C@@H]2O[C@@H]1CCc1ccc(-c2cccc(OC)c2)cc1	-2	-1	-1	-4	·
CCC(Cc1ccccc1)NC(=O)Cn1ncc2ccsc2c1=O (centres undefined)	1.0*	5.9*	0	11*	0
COCCCN1C(=O)[C@H](CC(=O)N2CCCC2)[C@]2(C(=O)OC)CCCCC=C12	-1	1	0	0	·
Cc1ccc(OCCn2c(CCNC(=O)c3ccc(F)cc3F)nc3ccccc32)cc1	-1	-1	·	-1	·
COC(=O)C1=C(C)N(C)C(=NCC2CC2)NC1CCc1ccccc1 (centres undefined)	-1	-1	0	0	·
CC(C)c1nnc(NC(=O)C2CCCO2)s1 (centres undefined)	-1	0	2	4	0
Cc1ccc(-n2c(SCC(=O)c3ccccc3Br)nnc2-c2ccncc2)cc1	-1	-2	0	-1	·
Cc1ccccc1NC(=O)[C@@H]1CCCN1S(=O)(=O)c1cccc2cccnc12	-1	-2	·	-1	·
c1csc(-c2nc3ccccc3s2)c1	-1	2	0	7	4.6*
Cc1noc(C)c1NC(=O)Nc1ccc2c(c1)C(=O)N(C)[C@H]1CC[C@H](CC(=O)NCc3ccc(Cl)cc3)O[C@@H]1CO2	-1	-2	1	0	·
O=C(CSc1nc(=O)n2ccccc2n1)Nc1cccc2ccccc12	1.0*	2	1	2	1
C[C@H]1[C@@H](NC(=O)c2ccc(C(F)(F)F)cc2)CC[C@@]23CCCN2C(=O)CCC[C@@H]13	-1	-2	·	-1	·
COc1ccc(NC(=S)NC(=O)/C=C/c2ccco2)cc1	-1	1	0	10	4.8*
O=C(COC(=O)c1c[nH]c2ccccc12)NCc1ccccc1	-1	1	0	1	4.7*
CCN1CCCCC(NC(=O)c2ccc(F)c(F)c2)C1=O (centres undefined)	-1	1	0	2	·
O=C(Cc1c(F)cccc1Cl)Nc1cc(S(=O)(=O)N2CCCCC2)ccc1N1CCOCC1	-1	-1	0	0	5.8*
Cc1ccc2nc(SC(C)C(=O)N3CCCCC3)[nH]c2c1 (centres undefined)	1.8*	1	0	4	1
C/C(=N\NC(=S)NC(C)C)c1ccc(Cl)c([N+](=O)[O-])c1	-1	-1	0	-2	4.6*
Cc1cc(C(=O)NCCC2=CCCCC2)ccc1[N+](=O)[O-]	-1	3	3	11*	·
Cc1ccc2nc(-c3ccc(C#N)cc3)c(Cc3cccc(F)c3)n2c1	0	-1	0	4	·
Cc1ccc(-c2cc(-c3nnc(SCC(=O)NC4CCCCC4)n3N)[nH]n2)cc1	0	1	1	1	·
CC(=O)Nc1ccc(NC(=O)C2CCCN2C(=O)Nc2ccc(F)c([N+](=O)[O-])c2)cc1 (centres undefined)	-2	0	1	3	4.9*
O=C1CC(c2ccc3ccccc3c2)N=C2N(Cc3ccc4c(c3)OCO4)C/C(=C/c3ccccc3)N12 (centres undefined)	-2	1	·	0	·
COC(CNC(=O)c1ccc2nc3ccccc3c(=O)n2c1)OC	-1	5.7*	0	4	0
